According to PubChem BioAssay AID1159580 (chemical genetic matrix, 2015):
“And” between values parts separate entries of the source, which are not always exact repeats. Equal values may be shown once. Out of some 5,500 compounds screened, about 2,000 (36%) were called active. Another 18% or so got no clear call; they are omitted. Rule as the data show it: active = normalized growth mostly below about 0.91 (no sharp cut-off); inconclusive = no clear call, values can overlap the other calls; inactive = mostly above about 0.92. This is one part of the list.

Assay: chemical genetic growth profiling, strain panel (AID 1159580);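 also: tested at 20 µM; growth read once vehicle control cultures reached saturation at 30 °C; 1 = growth at the plate median or of vehicle wells; lower values mean less growth of the strain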
Settings: S. cerevisiae deletion strains, growth OD

Measured: normalized growth

NC[C@@H]1O[C@H](O[C@@H]2[C@@H](CO)OC(O[C@@H]3[C@@H](O)[C@H](N)C[C@H](N)[C@H]3OC3O[C@H](CN)[C@@H](O)[C@H](O)[C@H]3N)[C@@H]2O)[C@H](N)[C@@H](O)[C@@H]1O (some centres not stated)
inactive: locus YAL013W, strain DEP1, stronger effect = lower value 1 | locus YAL021C, strain ccr4, stronger effect = lower value 1.01 | locus YAL026C, strain drs2, stronger effect = lower value 1.02 | locus YAL030W, strain snc1, stronger effect = lower value 1.02 | locus YBL061C, strain skt5, stronger effect = lower value 1.03 | locus YBR009C, strain hhf1, stronger effect = lower value 1.03 | locus YBR021W, strain FUR4, stronger effect = lower value 0.966 | locus YBR023C, strain chs3, stronger effect = lower value 1.06 | locus YBR171W, strain sec66, stronger effect = lower value 1.04 | locus YBR229C, strain ROT2, stronger effect = lower value 1 | locus YBR231C, strain swc5, stronger effect = lower value 1.01 | locus YBR279W, strain paf1, stronger effect = lower value 1.01 | locus YCL011C, strain gbp2, stronger effect = lower value 1.03 | locus YCL016C, strain dcc1, stronger effect = lower value 1.05 | locus YCL029C, strain bik1, stronger effect = lower value 1.02 | locus YCL061C, strain MRC1, stronger effect = lower value 1.01 | locus YCL069W, strain vba3, stronger effect = lower value 1.02 | locus YCR088W, strain abp1, stronger effect = lower value 1.02 | locus YDL005C, strain med2, stronger effect = lower value 1.01 | locus YDL035C, strain GPR1, stronger effect = lower value 1.01 | locus YDL040C, strain nat1, stronger effect = lower value 1.02 | locus YDL074C, strain BRE1, stronger effect = lower value 1.01 | locus YDL101C, strain DUN1, stronger effect = lower value 1.01 | locus YDL134C, strain PPH21, stronger effect = lower value 1 | locus YDL185W, strain tfp1, stronger effect = lower value 1.01 | locus YDL192W, strain arf1, stronger effect = lower value 1.02 | locus YDR001C, strain nth1, stronger effect = lower value 1.02 | locus YDR069C, strain doa4, stronger effect = lower value 1.03 | locus YDR101C, strain arx1, stronger effect = lower value 1 | locus YDR137W, strain rgp1, stronger effect = lower value 1.06 | locus YDR150W, strain NUM1, stronger effect = lower value 1.01 | locus YDR159W, strain sac3, stronger effect = lower value 0.997 | locus YDR162C, strain NBP2, stronger effect = lower value 1.01 | locus YDR195W, strain ref2 1.01 | locus YDR297W, strain sur2, stronger effect = lower value 1.02 | locus YDR318W, strain mcm21, stronger effect = lower value 1.01 | locus YDR334W, strain swr1, stronger effect = lower value 1.02 | locus YDR335W, strain msn5, stronger effect = lower value 1.02 | locus YDR388W, stronger effect = lower value 1.01 | locus YDR392W, strain spt3, stronger effect = lower value 0.944 | locus YDR502C, strain sam2, stronger effect = lower value 1.03 | locus YEL003W, strain gim4, stronger effect = lower value 1.02 | locus YEL037C, strain rad23, stronger effect = lower value 1.03 | locus YEL061C, strain CIN8 (second series), stronger effect = lower value 1.03 | locus YEL061C, strain CIN8, stronger effect = lower value 1.01 | locus YER015W, strain faa2, stronger effect = lower value 1.03 | locus YER016W, strain bim1, stronger effect = lower value 1.02 | locus YER110C, stronger effect = lower value 1.01 | locus YER111C, strain swi4, stronger effect = lower value 1.02 | locus YER155C, strain BEM2 (second series), stronger effect = lower value 0.973 | locus YER155C, strain BEM2, stronger effect = lower value 1.01 | locus YER167W, strain BCK2, stronger effect = lower value 1.02 | locus YFR010W, strain ubp6, stronger effect = lower value 1.03 | locus YGL078C, strain dbp3, stronger effect = lower value 1.01 | locus YGL086W, strain mad1, stronger effect = lower value 1 | locus YGL167C, strain pmr1, stronger effect = lower value 1.03 | locus YGL173C, strain kem1, stronger effect = lower value 1.03 | locus YGL227W, strain vid30, stronger effect = lower value 1.03 | locus YGL240W, strain doc1, stronger effect = lower value 1 | locus YGL248W, strain PDE1, stronger effect = lower value 1.01 | locus YGL253W, strain hxk2, stronger effect = lower value 1.03 | locus YGR078C, strain PAC10, stronger effect = lower value 1.02 | locus YGR135W, strain pre9, stronger effect = lower value 1.07 | locus YGR229C, strain SMI1, stronger effect = lower value 1 | locus YGR252W, strain gcn5, stronger effect = lower value 0.957 | locus YHR013C, strain ard1, stronger effect = lower value 1.05 | locus YHR027C, strain rpn1, stronger effect = lower value 1.03 | locus YHR030C, strain SLT2, stronger effect = lower value 1.02 and 0.985 | locus YHR079C, strain IRE1 (second series), stronger effect = lower value 1.02 | locus YHR079C, strain IRE1, stronger effect = lower value 0.983 | locus YHR094C, strain hxt1, stronger effect = lower value 1.01 | locus YHR129C, strain ARP1, stronger effect = lower value 1 | locus YHR142W, strain chs7, stronger effect = lower value 1.05 | locus YHR200W, strain rpn10, stronger effect = lower value 1.03 | locus YIL066C, strain RNR3, stronger effect = lower value 1.03 | locus YIL073C, strain SPO22, stronger effect = lower value 1.07 | locus YIL125W, strain kgd1, stronger effect = lower value 1.02 | locus YIR030C, strain dcg1, stronger effect = lower value 1.01 | locus YJL092W, strain hpr5, stronger effect = lower value 1.03 | locus YJL095W, strain BCK1 (second series), stronger effect = lower value 1.03 | locus YJL095W, strain BCK1, stronger effect = lower value 1.02 and 0.991 | locus YJL115W, strain asf1, stronger effect = lower value 1.03 | locus YJL129C, strain trk1, stronger effect = lower value 1.06 | locus YJL134W, strain LCB3, stronger effect = lower value 0.993 | locus YJL154C, strain vps35, stronger effect = lower value 1.02 | locus YJL164C, strain tpk1, stronger effect = lower value 1.01 | locus YJL166W, strain qcr8, stronger effect = lower value 1.04 | locus YJL168C, strain set2, stronger effect = lower value 1.01 | locus YJL187C, strain SWE1 (second series), stronger effect = lower value 1.01 | locus YJL187C, strain SWE1, stronger effect = lower value 1.01 | locus YJR043C, strain POL32, stronger effect = lower value 1.01 | locus YJR066W, strain TOR1, stronger effect = lower value 0.929
